Compounds with a hit are over-represented: about 1.8% of the library has one in this group of screens.
ARNT TACC3 PPI: disruptors of human ARNT/TACC3 interaction | Q9Y6A5 | AlphaScreen His-ARNT PAS-B/GST-TACC3 binding, luminescence; TACC3 fragment carries E629A point mutation | inhibition, % at 9.99 µM | hit rate 0.66% among 390,000 | AID 623870;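 active = mean inhibition of replicates at least 50% and at least half of replicates each reaching 50%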;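 also: 0% = complete ARNT plus TACC3 wells and 100% = ARNT alone without TACC3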
INS-1E GSIS act: GLuc luminescence reporter in INS-1E cells, primary screen for activators of glucose-dependent secretion of insulin. hit rate 0.61% among 370,000. INS-1E GLuc reporter insulin secretion, 2-3 h. activation, % at 16.6 µM;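 active = lowest replicate activation of at least 40%, so every replicate reaches that level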;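 also: 0% = median of neutral control wells and 100% = median of IBMX positive control wells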
iPSC survival up: enhancers of human iPSC single-cell survival. hiPSC single-cell survival, ATPlite luminescence; 100% = ROCK inhibitor wells, 0% = DMSO. survival enhancement, % at 20 µM. hit rate 0.044% among 360,000. AID 602274; in the data active = survival enhancement above about 18%;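 also: cells exposed to compounds for 16 hours before the ATP read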
ABCB6 inh MLPCN: blocks the human ABCB6 transporter; Q9NP58; K562-ABCB6 porphyrin accumulation, flow cytometry, 1 h; active compounds read low; fluorescence ratio to DMSO, % at 10 µM; hit rate 0.19% among 360,000; AID 602162;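 active = fluorescence ratio to DMSO below 75%, the collection mean minus 3 SD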;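 also: signal is porphyrin accumulated inside mitochondria; 100% equals median channel fluorescence of DMSO control wells; lower ratio means ABCB6 inhibition with less porphyrin fluorescence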
Target sequence (Q9NP58 whole entry, looked up): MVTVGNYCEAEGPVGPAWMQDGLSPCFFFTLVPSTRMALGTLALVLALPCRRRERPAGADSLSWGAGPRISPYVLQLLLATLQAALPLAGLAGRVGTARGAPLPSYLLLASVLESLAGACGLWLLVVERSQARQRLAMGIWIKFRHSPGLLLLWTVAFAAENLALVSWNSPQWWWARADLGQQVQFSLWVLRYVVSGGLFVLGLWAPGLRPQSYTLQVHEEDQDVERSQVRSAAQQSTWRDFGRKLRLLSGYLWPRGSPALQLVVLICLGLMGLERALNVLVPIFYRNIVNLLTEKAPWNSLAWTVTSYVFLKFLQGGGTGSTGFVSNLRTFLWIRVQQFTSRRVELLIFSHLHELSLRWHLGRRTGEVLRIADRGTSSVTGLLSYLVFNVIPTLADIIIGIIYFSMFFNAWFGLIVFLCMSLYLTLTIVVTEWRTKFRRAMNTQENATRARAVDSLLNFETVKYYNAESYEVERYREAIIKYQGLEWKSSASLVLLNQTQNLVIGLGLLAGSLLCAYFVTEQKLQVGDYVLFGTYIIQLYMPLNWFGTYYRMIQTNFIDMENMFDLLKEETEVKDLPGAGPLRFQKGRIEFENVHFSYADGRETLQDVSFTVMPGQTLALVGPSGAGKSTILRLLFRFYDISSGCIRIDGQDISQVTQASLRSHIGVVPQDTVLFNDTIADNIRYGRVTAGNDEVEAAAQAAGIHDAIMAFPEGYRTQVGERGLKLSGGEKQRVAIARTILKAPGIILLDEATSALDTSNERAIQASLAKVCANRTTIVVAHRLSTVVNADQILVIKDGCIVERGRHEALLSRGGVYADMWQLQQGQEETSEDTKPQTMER
CendR NRP1 mod: modulators of CendR peptide binding to human neuropilin-1; FAM-RPARPAR peptide binding to NRP-1, fluorescence polarization; inhibition, % at 25 µM; hit rate 0.85% among 360,000; AID 602438;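 active = inhibition or corrected inhibition above about 18%, plus a signal ratio from 0.5 to 1.5, limit read from the data, passing the limit was not always enough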
* hit, by the source's call; . = no result given.

SMILES	ARNT TACC3 PPI	INS-1E GSIS act	iPSC survival up	ABCB6 inh MLPCN	CendR NRP1 mod
O=C(Nc1ccccc1Cl)NC1(C(=O)NCc2cccnc2)CCCCC1	1.4	5.4	-0.5	107.0	24.7*
O=[N+]([O-])c1cc(Cl)c2cccnc2c1O	46.0*	-24.1	0.2	99.0	17.2
COc1ccc(/C=N/N=C2/NC(=O)CC(C(=O)O)S2)cc1 (centres undefined)	-6.2	11.1	-1.8	99.0	-5.3
CS(=O)(=O)N1CCCCC1c1cc(C(=O)Nc2cccc3c2CCCC3)no1 (centres undefined)	.	54.1*	-2.5	96.0	0.1
CO[C@H]1CC[C@@H]2CCN(C)C(=O)[C@@H](C)CN(C)C(=O)c3cccc(C#N)c3OC[C@H]1O2	-12.7	11.2	.	.	.
CCOc1ccc(/C=N/OCC(=O)Nc2ccc3c(c2)OCO3)cc1	-5.0	-24.3	4.1	91.0	32.0*
COc1ccccc1N1CCN(C(=O)c2noc(C)c2[N+](=O)[O-])CC1	2.4	56.9*	0.2	101.0	1.5
COCC(=O)N1CCC2(CC1)CN(Cc1ccccc1Cl)[C@@H](CO)c1c2c2ccc(OC)cc2n1C	.	-27.9	.	.	.
C[C@H]1CN([C@@H](C)CO)C(=O)c2cccc(NC(=O)Nc3cccc4ccccc34)c2O[C@H]1CN(C)S(=O)(=O)c1ccccc1	-14.3	-1.4	.	.	.
COc1ccc2c3c([nH]c2c1)[C@H](CO)N(C(=O)C1CCCC1)CC31CN(Cc2nccs2)C1	.	10.7	.	.	.
Cc1ccc(C(=O)Nc2nnc(-c3ccco3)o2)cc1	29.3	1.6	-1.7	95.0	1.6
C[C@@H]1CN([C@H](C)CO)C(=O)c2cc(C#Cc3cccc(F)c3)cnc2O[C@@H]1CN(C)C(=O)C1CCOCC1	.	10.8	.	.	.
O=[N+]([O-])c1c(Nc2ccccc2O)cc(Cl)c2nonc12	14.7	-1.4	7.1	89.0	11.4
COC(=O)N1CCCCC1c1cc(C(=O)N2CCOCC2)no1 (centres undefined)	.	12.6	-3.8	96.0	25.7*
C[C@@]12C(C[C@H](O)[C@@]34C[C@@H](CCC13)[C@@H](CO)C4=O)[C@](C)(C(=O)O)CC[C@@H]2O (some centres undefined)	.	-6.6	1.0	96.0	15.7
CN(C)c1ccc(/C=N/NC(=O)c2ccccc2)cc1	.	-1.6	-2.7	97.0	9.1
C[C@@H]1CN([C@@H](C)CO)C(=O)c2cc(C#CCN(C)C)cnc2O[C@H]1CN(C)C(=O)c1ccc(F)cc1	6.4	1.5	.	.	.
COc1ccc(NC(=O)Nc2ccc3c(c2)C(=O)N([C@H](C)CO)C[C@@H](C)[C@H](CN(C)C(=O)Nc2ccc4c(c2)OCO4)O3)cc1	3.7	12.5	.	.	.
CCCC(=O)Nc1ccc2c(c1)C(=O)N(C)C[C@@H](OC)[C@@H](C)CN(CC1CCOCC1)[C@H](C)CO2	.	11.5	.	.	.
Cc1cc(C)n(-c2ccc(C(=O)Nc3nnc(C4CC4)s3)cc2)n1	-3.1	.	0.7	99.0	26.0*
COc1ccc(Nc2nc(N)c([N+](=O)[O-])c(NCCO)n2)cc1	.	3.0	0.1	96.0	5.1
CCOc1ccc(/C=C/C(=O)N(CC)CC(=O)Nc2c(F)cccc2F)cc1OC	.	.	0.5	97.0	21.9*
CNc1nc(Nc2ccc(Br)cc2)nc(N)c1[N+](=O)[O-]	26.4	49.7*	-0.3	99.0	16.5
COc1cc2sc3cc(NCCCN4CCOCC4)ccc3c(=O)c2cc1OC	28.1*	12.5	-2.5	99.0	4.5
O=C1CSC(c2cccc(O)c2)N1Cc1ccccc1 (centres undefined)	-7.0	41.9*	-0.2	88.0	5.1
CCOC(=O)C1CCN(C2=NC(=O)/C(=C/c3ccc(OC)c(OC)c3)S2)CC1	1.9	11.1	1.2	95.0	0.4
CCCCCCCCOC(=O)c1c(CSC(=N)N)n(C)c2cc(Br)c(OC(C)=O)cc12	.	269.1*	-0.5	101.0	-2.0
COC(=O)C[C@H]1CC[C@H]2[C@@H](COC[C@H](O)CN2S(=O)(=O)c2cn(C)cn2)O1	-6.5	14.6	.	.	.
CCSc1ccc2nnc(-c3ccc(F)cc3)n2n1	3.1	60.8*	-1.8	100.0	-11.3
O=C(Nc1cccc2c1CCCC2)c1cc(C2CCCCN2C(=O)CCCc2ccccc2)on1 (centres undefined)	.	11.1	-2.4	93.0	52.2*

Source: PubChem BioAssay (several laboratories)
